Test results from PubChem BioAssay (NCI).
Compounds without any hit were thinned out: in the full panel of roughly 83,000, 20% have a hit.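 Step 1: grow cells in 96-well plates. Step 2: add test compound at a single concentration. Step 3: incubate 48 h. Step 4: record percent growth.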 Values without a mark were called inactive. The source made the active and inactive calls. Rule for the calls: active = growth percent below 10; inactive = the rest.

How the values were obtained:
Assay in all cases: NCI-60 one-dose screen, 48 h (100 = growth as untreated, 0 = no growth, -100 = all killed)
Details in all cases: 10 µM unless noted
HCT-15 colon = system: HCT-15 colon
HT29 colon = system: HT29 colon
SNB-75 CNS = system: SNB-75 CNS
SNB-19 CNS = system: SNB-19 CNS
PC-3 prostate = system: PC-3 prostate
SK-MEL-5 melanoma = system: SK-MEL-5 melanoma
UACC-62 melanoma = system: UACC-62 melanoma
LOX IMVI melanoma = system: LOX IMVI melanoma
SK-MEL-28 melanoma = system: SK-MEL-28 melanoma
U251 CNS = system: U251 CNS

Structure (SMILES) | growth (HCT-15 colon) | growth (HT29 colon) | growth (SNB-75 CNS) | growth (SNB-19 CNS) | growth (PC-3 prostate) | growth (SK-MEL-5 melanoma) | growth (UACC-62 melanoma) | growth (LOX IMVI melanoma) | growth (SK-MEL-28 melanoma) | growth (U251 CNS)
O=C1Nc2ccc(Cl)cc2/C1=C/c1cccs1 | 51.9% | 110% | 84.2% | 84.3% | 93.4% | 85.7% | 86% | 86.7% | 113% | –
O=c1[nH]cc(Nc2cc(Cl)c3nonc3c2[N+](=O)[O-])c(=O)[nH]1 | 103% | 132% | 119% | 95.4% | – | 105% | 94.9% | 95% | 83.2% | 98.6%
CCOC(=O)Nc1cc(-c2ccc(C)c(NS(C)(=O)=O)c2)nn2c(C)nnc12 | 9.95% (active) | 9.76% (active) | 1.74% (active) | 39.1% | 23.8% | -57.2% (active) | 12.9% | -22.7% (active) | 14.3% | –
CCCCNCCCN(CCCC)CCCNCCCC | 93.2% | 105% | 110% | 98.2% | 90.4% | 97.3% | 96.5% | 104% | 99.6% | –
Cc1ccc(C(NC(=O)c2ccccc2)c2ccc3cccnc3c2O)cc1 (stereo not given) | 28.9% | 22.2% | 33.3% | 19.9% | 26.1% | -42.3% (active) | -8.42% (active) | 11.1% | 30.8% | –
CC(C)=CCCC(C)c1ccc(C)c2c1OCN(CC1CCNCC1)C2 (stereo not given) | 39.8% | -68.5% (active) | 89.3% | 78.2% | – | 42.2% | 63.5% | -70.5% (active) | 92.5% | -2.5% (active)
COc1cc2c(cc1OC)C(=O)/C(=C/c1cccc(OCC(=O)c3ccccc3)c1)C2 | 83.4% | 42.1% | 85.2% | 93.3% | – | 67.6% | 68.1% | 72.3% | 107% | 74.2%
COc1cc(C(=O)c2cc3c(cc2C)OCO3)cc(OC)c1OC | 19.6% | 3.84% (active) | 22.7% | 50.7% | 18.1% | 0.803% (active) | 32.7% | 19.7% | 46.6% | –
O=C(Nc1ccc(Cl)cc1)Nc1nc2ccc(OC(F)(F)F)cc2o1 | 77.5% | 84.7% | 97% | – | 44.7% | 90.8% | 82.9% | 103% | 108% | 83.1%
Cc1ccc(C2=Nc3c(ccc4c(C)c(C)c(=O)oc34)OC2)cc1 | 94.4% | 102% | 95.7% | 101% | 88.9% | 101% | 107% | 94.5% | 110% | –
Cc1ncc(C(=O)Nc2ccc(CN3CCN(C)CC3)c(C(F)(F)F)c2)cc1C#Cc1cncc2ncccc12 | 48.4% | 32.4% | 74.4% | 107% | 90.6% | 37.5% | 40.7% | 10.8% | 16.3% | –
CCCCCCCCCCCCC1CCCC(C)C1 (stereo not given) | 97.5% | 101% | 64.8% | 104% | 88.8% | 101% | 102% | 99.7% | 88.9% | –
CCOC(=O)Nc1ccc2c3c(cccc13)-c1ccccc1-2 | 25.2% | 5.04% (active) | 6.18% (active) | – | 49.8% | 33.6% | 30.5% | 30.5% | 46% | 34.5%
N#Cc1c(NC(=O)c2ccco2)[n+]([O-])c2cc(Cl)c(Cl)cc2[n+]1[O-] | 111% | 103% | 103% | – | 125% | 94.8% | 85.2% | 90.5% | 104% | 102%
COc1ccc2c(c1)sc1nc(-c3ccc(N(C)C)cc3)cn12 | 116% | 113% | 162% | – | 60.6% | 108% | 104% | 113% | 144% | 98.3%
CC(=O)c1nn(-c2ccccc2)c(=Nc2ccccc2)cc1C | 93.9% | 95.5% | 76.2% | 92.4% | 80.3% | 98.9% | 94.8% | 98.4% | 109% | –
O=[N+]([O-])c1ccc(NS(=O)(=O)c2ccc(Cl)c(Cl)c2)cc1 | 88.7% | 102% | 86.7% | 70.1% | 66.5% | 40.2% | 38.8% | 93.3% | 78.4% | –
O=c1[nH]c(SCc2ccccc2)nc2nc(Nc3ccc(NC(=S)Nc4ccccc4)cc3)nc(-c3ccc(O)cc3O)c12 | 108% | 115% | 84.6% | – | 82.6% | 101% | 87.9% | 98% | 94.3% | 85.3%
Cc1nn(-c2ccccc2)c2nc(N)c(C3=NCCO3)nc12 | 98% | 100% | 73.1% | 100% | 81.4% | 97.4% | 96.5% | 94.7% | 103% | –
Cc1ccc(-c2c3c(N)c4c(nc3nc3c2c(C)nn3-c2ccccc2)CCC4)cc1 | 15% | 3.96% (active) | 105% | 99.4% | 91.1% | 90.4% | 99.8% | -31% (active) | 70.2% | –
O=C1NCCc2c1noc2-c1ccccc1 | 106% | 90.5% | 89.7% | – | 94.5% | 105% | 104% | 98.7% | 111% | 98.5%
O=c1ncc(-c2ccc(C(F)(F)F)cc2)c(NC2CCCCCC2)[nH]1 | 103% | 56.5% | 87% | 54.9% | 25.7% | – | 29.6% | 57.9% | 49.3% | –
COc1ccc(CCN2C(=O)CCC3=C2CCCC3=O)cc1OC | 97.6% | 108% | 82.3% | 100% | – | 99.1% | 105% | 98.8% | 108% | –
Cc1cn(C(C=O)OC(C=O)CO)c(=O)[nH]c1=O (stereo not given) | 102% | 110% | 75.1% | 101% | 102% | 105% | 106% | 103% | 99.1% | –
Cn1ccnc1C(=O)/C=C/c1ccc(C(=O)Nc2nc3ccccc3[nH]2)cc1 | 24.3% | 8.78% (active) | -17% (active) | 41.1% | 38.1% | 83.1% | 74.7% | 11.5% | 89.7% | –
Cn1c(N2N=C(c3ccc(Cl)cc3)CC2c2ccccc2)nc(-c2ccccc2)c(C#N)c1=O (stereo not given) | 80% | 79.3% | 91.4% | 88.8% | 49.7% | 54.7% | 58.9% | 70.9% | 94.5% | –
O=C(Nc1nc(-c2ccc(Cl)cc2)cs1)c1cc(-c2ccc(Br)cc2)nc2ccc(Cl)cc12 | 10.8% | 9.1% (active) | 32.7% | 56% | 40.2% | 14% | 42% | 20.3% | 52.9% | –
N#CSCC1CC(O)(c2ccccc2)C(c2ccccc2)C(c2ccc(Cl)cc2)O1 (stereo not given) | -64.6% (active) | 1.18% (active) | 37.5% | – | -6.02% (active) | -87.4% (active) | -90.5% (active) | -97.4% (active) | -84% (active) | -31.1% (active)
